Laboratory results reported in PubChem BioAssay (Tox21).
“And” between values parts separate entries of the source, which are not always exact repeats. Equal entries are not always repeated. Results filed as inconclusive are left out. A structure can be active in one record and inactive in another. The source made the active and inactive calls. Unless noted, calls come from the whole dose curve.

Legend:
[1] = Nuclear factor erythroid 2-related factor 2/antioxidant responsive element (Nrf2/ARE) small molecule agonists: qHTS cell viability counter screen in human keratinocytes (AID 1919968; active = well fitted curve in the direction sought with a large enough effect in the repeat runs; an effect the other way counts as inactive or inconclusive; note: nearly all actives have a fitted effect of over 55% in size; note: potency is the fitted concentration of half-maximal effect)
Method in brief: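 In human HaCaT keratinocytes stably expressing an ARE-driven luciferase, compound exposure lasted 23 h at 37 C under 5% CO2. Viable cells are quantified with a protease-based fluorogenic reagent (CellTiter-Fluor) read 1 h after addition.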

[2] = Nuclear factor erythroid 2-related factor 2/antioxidant responsive element (Nrf2/ARE) small molecule agonists: luciferase reporter gene qHTS assay in human keratinocytes (AID 1919969); note: nearly all actives have a fitted effect of over 35% in size; note: potency is the fitted concentration of half-maximal effect
[3] = target: Gonadotropin-releasing hormone receptor (Homo sapiens) (UniProt P30968); assay: Human gonadotropin-releasing hormone receptor (GnRHR) small molecule agonists, calcium flux assay in GnRHR-HEK293 cells (AID 1920063); note: nearly all actives have a fitted effect of over 35% in size
Sequence of Gonadotropin-releasing hormone receptor (Homo sapiens) (P30968 whole entry, looked up): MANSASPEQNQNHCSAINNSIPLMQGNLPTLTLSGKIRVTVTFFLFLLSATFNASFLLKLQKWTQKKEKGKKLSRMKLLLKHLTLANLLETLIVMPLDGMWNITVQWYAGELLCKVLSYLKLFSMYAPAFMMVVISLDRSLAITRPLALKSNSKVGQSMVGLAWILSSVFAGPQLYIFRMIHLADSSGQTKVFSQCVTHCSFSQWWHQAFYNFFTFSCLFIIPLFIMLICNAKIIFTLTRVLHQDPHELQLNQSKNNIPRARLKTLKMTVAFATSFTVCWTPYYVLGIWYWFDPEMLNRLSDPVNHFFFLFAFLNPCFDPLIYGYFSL
Method in brief: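 Intracellular calcium rise is the read-out: engineered human GnRHR HEK293 cells, dye-loaded, are exposed to DMSO-dissolved compounds and fluorescence at Ex/Em 480/540 is tracked for 3 min.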

[4] = target: KiSS-1 receptor (Homo sapiens) (UniProt Q969F8); assay: Human kisspeptin (KISS1R) small molecule agonists, calcium flux assay in KISS1R-HEK293 cells (AID 1920064; active = well fitted curve in the direction sought with a large enough effect in the repeat runs; an effect the other way counts as inactive or inconclusive)
Sequence of KiSS-1 receptor (Homo sapiens) (Q969F8 whole entry, looked up): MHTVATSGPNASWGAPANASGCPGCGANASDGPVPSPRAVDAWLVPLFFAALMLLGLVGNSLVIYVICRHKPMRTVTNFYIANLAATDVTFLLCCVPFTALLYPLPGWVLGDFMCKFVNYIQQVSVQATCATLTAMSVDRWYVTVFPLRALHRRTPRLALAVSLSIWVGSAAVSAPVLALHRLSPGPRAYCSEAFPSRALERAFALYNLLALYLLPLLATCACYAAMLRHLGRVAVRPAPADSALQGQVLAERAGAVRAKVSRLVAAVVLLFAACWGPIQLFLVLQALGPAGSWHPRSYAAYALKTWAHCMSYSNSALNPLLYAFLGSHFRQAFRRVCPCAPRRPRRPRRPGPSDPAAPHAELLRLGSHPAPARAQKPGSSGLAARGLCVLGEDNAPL
Method in brief: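 Concentration-response testing used 15 concentrations in triplicate on human KISS1R-expressing HEK293 cells. Calcium-dependent fluorescence (Ex/Em 480/540) was followed kinetically for 3 min after compound transfer.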

[5] = G protein-coupled receptor (GPCR) small molecule agonists, calcium flux assay: HEK293 wild type cell line counter screen (AID 1920065)
Method in brief: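 Fluorescence intensity signals activation. After overnight (18 h) culture and a 1 h calcium dye load at 37 C, compounds are added by pin tool and the plate read at 480/540 nm for 3 min in 1 s steps.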

[6] = p53 small molecule agonists, cell-based qHTS assay with human liver microsomes: qHTS cell viability counter screen (AID 1963579); note: nearly all actives have a fitted effect of over 45% in size
Method in brief: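 Metabolic activation used human liver microsomes and NADPH, both 0.5 mg/mL final, over 16 hours at 37 C on p53RE-bla cells (4,000/well). Cytotoxicity measured by CellTiter-Glo luminescence, 30 min at room temperature.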

[7] = p53 small molecule agonists, cell-based qHTS assay with rat liver microsomes: qHTS cell viability counter screen (AID 1963580); note: nearly all actives have a fitted effect of over 45% in size
Method in brief: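 Luminescent ATP readout (CellTiter-Glo, 30 min at room temperature) reports viability of p53RE-bla HCT-116 cells after 16 h at 37 C with test compounds under metabolic activation by rat liver microsomes and NADPH at 0.5 mg/mL final each.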

[8] = p53 small molecule agonists, cell-based qHTS assay: qHTS cell viability counter screen (AID 1963581); note: nearly all actives have a fitted effect of over 45% in size
Method in brief: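 Luminescence from CellTiter-Glo, reflecting ATP content, serves as the cytotoxicity measure; it is taken after the 2 h reporter substrate step in HCT-116 p53RE-bla cells dosed for 16 h at 37 C.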

[9] = target: 5-hydroxytryptamine receptor 2A (Homo sapiens) (UniProt P28223); assay: 5-hydroxytryptamine receptor 2A (HTR2A) small molecule antagonists, cell-based qHTS assay (AID 1963586); note: nearly all actives have a fitted effect of over 45% in size
Sequence of 5-hydroxytryptamine receptor 2A (Homo sapiens) (P28223 whole entry, looked up): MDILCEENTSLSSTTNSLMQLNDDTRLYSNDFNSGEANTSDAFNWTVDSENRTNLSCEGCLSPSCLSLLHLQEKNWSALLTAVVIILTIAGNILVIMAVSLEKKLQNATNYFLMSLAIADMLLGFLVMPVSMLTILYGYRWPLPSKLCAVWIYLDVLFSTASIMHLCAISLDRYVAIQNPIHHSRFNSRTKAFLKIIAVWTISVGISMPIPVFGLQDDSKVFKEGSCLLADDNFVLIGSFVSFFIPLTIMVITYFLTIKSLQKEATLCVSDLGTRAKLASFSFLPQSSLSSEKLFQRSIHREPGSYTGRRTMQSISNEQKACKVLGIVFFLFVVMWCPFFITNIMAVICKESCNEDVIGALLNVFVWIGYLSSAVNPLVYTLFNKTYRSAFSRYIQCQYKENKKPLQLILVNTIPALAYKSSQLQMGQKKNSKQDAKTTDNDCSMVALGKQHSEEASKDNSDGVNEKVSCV
Method in brief: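 CHO cells stably expressing human HTR2A were plated for 18 h at 37 C, then loaded with calcium dye for 1 h. Compounds were preincubated 5 min at room temperature before DOI (4 nM solution) was added. Kinetic fluorescence was read for 3 min.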

[10] = target: 5-hydroxytryptamine receptor 2A (Homo sapiens) (UniProt P28223); assay: 5-hydroxytryptamine receptor 2A (HTR2A) small molecule agonists, cell-based qHTS assay (AID 1963587); note: nearly all actives have a fitted effect of over 30% in size
Method in brief: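 HTR2A-CHO cells, plated 18 h at 37 C/5% CO2, dye-loaded 1 h at 37 C; compounds in DMSO added by pin tool (agonist mode). Intracellular calcium flux read as kinetic fluorescence on FDSS over 2 min at 1 s intervals.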

[11] = target: Muscarinic acetylcholine receptor M1 (Homo sapiens) (UniProt P11229); assay: Cholinergic receptor muscarinic 1 (CHRM1) small molecule antagonists, cell-based qHTS assay (AID 1963588); note: nearly all actives have a fitted effect of over 40% in size
Sequence of Muscarinic acetylcholine receptor M1 (Homo sapiens) (P11229 whole entry, looked up): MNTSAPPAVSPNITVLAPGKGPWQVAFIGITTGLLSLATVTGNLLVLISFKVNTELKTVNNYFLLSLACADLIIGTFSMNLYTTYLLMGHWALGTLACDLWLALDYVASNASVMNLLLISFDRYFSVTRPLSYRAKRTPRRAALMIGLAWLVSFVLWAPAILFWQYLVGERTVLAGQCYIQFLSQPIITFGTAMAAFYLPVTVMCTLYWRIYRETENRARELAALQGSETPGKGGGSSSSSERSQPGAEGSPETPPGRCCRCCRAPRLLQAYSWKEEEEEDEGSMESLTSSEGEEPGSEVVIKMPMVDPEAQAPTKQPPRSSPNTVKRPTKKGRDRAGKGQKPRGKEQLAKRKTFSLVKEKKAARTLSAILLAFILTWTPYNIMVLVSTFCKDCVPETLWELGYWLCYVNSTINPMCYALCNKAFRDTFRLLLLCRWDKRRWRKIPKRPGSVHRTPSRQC
Method in brief: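 Compounds were tested at 15 concentrations in three independent runs. Dye-loaded CHRM1-CHO cells were exposed 5 min at room temperature before stimulation by acetylcholine added at 50nM. Intracellular calcium was read kinetically on FDSS for 3 min.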

[12] = target: Muscarinic acetylcholine receptor M1 (Homo sapiens) (UniProt P11229); assay: Cholinergic receptor muscarinic 1 (CHRM1) small molecule agonists, cell-based qHTS assay (AID 1963589); note: nearly all actives have a fitted effect of over 35% in size
Method in brief: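 Fluorescent calcium dye reports M1 activation in stably transfected CHO cells. Compounds, 15 concentrations, added after 1 h dye loading at 37 C; kinetic reading at 1 sec intervals.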

[13] = cAMP Responsive Elements (CRE) small molecule agonists, cell-based qHTS assay (AID 1963590)
Method in brief: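 Compound exposure lasted 3 h at 37 C/5% CO2 in CRE-bla HEK 293T cells grown in assay medium with 10% dialyzed FBS and 25 mM HEPES. Reporter signal came from LiveBLAzer B/G FRET substrate, 2 h, room temperature.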

[14] = cAMP Responsive Elements (CRE) small molecule antagonists, cell-based qHTS assay (AID 1963591; active = well fitted inhibition curve with a large enough effect in the signal ratio in the repeat runs, not every such curve was filed as active; the % refers to the signal ratio)
Method in brief: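 Stimulation used NKH477 at a final 0.25 uM for 3 h in compound-treated CRE-bla HEK293T cells, seeded 18 h beforehand. Reporter activity was measured with LiveBLAzer B/G FRET substrate after 2 h at room temperature.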

[15] = target: Beta-2 adrenergic receptor (Homo sapiens) (UniProt P07550); assay: Adrenergic beta2 receptor (ADRB2) small molecule antagonists, cell-based qHTS assay (AID 1963592); note: nearly all actives have a fitted effect of over 50% in size; note: potency is the fitted concentration of half-maximal effect
Sequence of Beta-2 adrenergic receptor (Homo sapiens) (P07550 whole entry, looked up): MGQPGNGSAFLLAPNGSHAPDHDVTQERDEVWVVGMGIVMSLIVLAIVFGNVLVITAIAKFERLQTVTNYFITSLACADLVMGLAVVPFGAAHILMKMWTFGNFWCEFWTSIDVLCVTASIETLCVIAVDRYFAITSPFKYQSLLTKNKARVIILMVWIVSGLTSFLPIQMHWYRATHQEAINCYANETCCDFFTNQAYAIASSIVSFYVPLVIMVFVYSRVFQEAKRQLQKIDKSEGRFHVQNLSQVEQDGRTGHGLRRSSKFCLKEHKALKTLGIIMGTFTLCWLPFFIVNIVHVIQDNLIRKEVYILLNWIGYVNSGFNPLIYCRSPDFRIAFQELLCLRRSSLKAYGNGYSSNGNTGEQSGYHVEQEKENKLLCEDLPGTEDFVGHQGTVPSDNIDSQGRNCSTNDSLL
Method in brief: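 Assay format: CHO-ADRB2 cells, 18-20hr seeding at 37C/5% CO2, then compound plus 1nM isoproterenol agonist mix for 0.5hr RT. Homogeneous time-resolved fluorescence cAMP detection after 1hr, expressed as 665/615 nm ratio.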

[16] = target: Beta-2 adrenergic receptor (Homo sapiens) (UniProt P07550); assay: Adrenergic beta2 receptor (ADRB2) small molecule agonists, cell-based qHTS assay (AID 1963593);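 note: CHO cells stably overexpressing human ADRB2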
Method in brief: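 CHO cells stably over-expressing ADRB2 were plated overnight at 37C, then dosed with compounds plus a stimulation mix containing 100uM IBMX and 25uM Ro-20-1724 for 0.5hr at room temperature. cAMP was measured by HTRF competition, 1hr.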

[17] = target: D(2) dopamine receptor (Homo sapiens) (UniProt P14416); assay: Dopamine D2 receptor (DRD2) small molecule agonists, cell-based qHTS assay (AID 1963594); note: nearly all actives have a fitted effect of over 35% in size; note: potency is the fitted concentration of half-maximal effect
Sequence of D(2) dopamine receptor (Homo sapiens) (P14416 whole entry, looked up): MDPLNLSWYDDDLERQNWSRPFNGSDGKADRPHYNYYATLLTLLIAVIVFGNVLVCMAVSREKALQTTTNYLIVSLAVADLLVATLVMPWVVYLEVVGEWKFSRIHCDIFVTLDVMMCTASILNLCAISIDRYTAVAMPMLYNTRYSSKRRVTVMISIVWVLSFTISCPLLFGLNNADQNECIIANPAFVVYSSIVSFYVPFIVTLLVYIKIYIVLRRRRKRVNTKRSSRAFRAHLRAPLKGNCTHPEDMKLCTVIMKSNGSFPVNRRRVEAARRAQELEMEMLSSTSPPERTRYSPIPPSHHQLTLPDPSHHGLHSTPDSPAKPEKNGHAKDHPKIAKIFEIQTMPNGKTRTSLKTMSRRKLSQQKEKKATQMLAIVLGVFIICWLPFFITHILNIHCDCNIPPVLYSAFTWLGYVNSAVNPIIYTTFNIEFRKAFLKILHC
Method in brief: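 HEK293 cells stably expressing DRD2 were cultured 24 h at 37 C, then given Ro20-1724 (0.1 mM final) and compounds for 10 min at room temperature. NKH477 (200nM) was then added for 30 min. cAMP was read by HTRF.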

[18] = target: D(2) dopamine receptor (Homo sapiens) (UniProt P14416); assay: Dopamine D2 receptor (DRD2) small molecule antagonists, cell-based qHTS assay (AID 1963595; active = well fitted inhibition curve with a large enough effect in the signal ratio in the repeat runs, with a control signal flat; the % refers to the signal ratio)
Method in brief: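 In this cell-based antagonist screen, compounds act for 10 min at room temperature before a 30 min challenge with 12 nM quinpirole and 200 nM NKH477. cAMP is quantified by HTRF competition in DRD2-HEK293 cells containing 0.1 mM Ro20-1724.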

[19] = p53 small molecule agonists, cell-based qHTS assay with rat liver microsomes (AID 1963578)
Method in brief: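 Metabolic activation by rat liver microsomes and NADPH, each 0.5 mg/mL final, added right after compounds to p53RE-bla reporter cells (4,000/well, plated 5 h earlier). 16 h at 37 C, then LiveBLAzer substrate for 2 h at room temperature in the dark; fluorescence read-out.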

[20] = p53 small molecule agonists, cell-based qHTS assay (AID 1963582; active = well fitted activation curve with a large enough effect in the signal ratio in the repeat runs, not every such curve was filed as active; the % refers to the signal ratio)
Method in brief: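 After plating, p53RE-bla cells sat 5 h in the incubator; compounds or DMSO vehicle were pinned in; a 16 h incubation at 37 C followed; FRET substrate was added and, 2 h later at RT, fluorescence was measured.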

Measured: Potency

Cn1cnc2c1c(=O)[nH]c(=O)n2C
not listed: [19] | [20]
inactive: all other assays above

CCCCCCCCCCCC(=O)OC[C@@H](O)[C@H]1OC[C@H](OCCO)[C@H]1OCCO
active: [2] 23.7 µM
not listed: [5]
inactive: all other assays above

c1ccc(CSCc2ccccc2)cc1
not listed: [5]
inactive: all other assays above

CN/C(=C\[N+](=O)[O-])NCCSCc1ccc(CN(C)C)o1
inactive and 17.4 µM (active): [17]
inactive: [1] | [2] | [3] | [4] | [5] | [8] | [20] | [14] | [16] | [18]

CC1CCC(C(C)C)C(O)C1 (configuration not stated)
not listed: [6] | [18] | [19] | [20]
inactive: all other assays above

C[C@@H](O)[C@H]1C(=O)N2C(C(=O)O)=C([C@H]3CCCO3)S[C@H]12
not listed: [6] | [19]
inactive: all other assays above

CC(c1cc2ccccc2s1)N(O)C(N)=O (configuration not stated)
inactive: [1] | [2] | [3] | [4] | [5] | [8] | [13] | [14] | [15] | [16] | [18]

O=C1Nc2ccccc2C1(c1ccc(O)cc1)c1ccc(O)cc1
active: [2] 386 nM and 841 nM
not listed: [6] | [8] | [14] | [16] | [19] | [20]
inactive: all other assays above

CCOC(=O)N1CCC(=C2c3ccc(Cl)cc3CCc3cccnc32)CC1
active: [1] 68.6 µM and 26.6 µM | [15] 54.5 µM
inactive: [2] | [3] | [4] | [5] | [8] | [13] | [14] | [17] | [18]
